# A selection: hits, their analogues and other compounds. The true share with any hit is near 6.9%.
# PLK1 PBD block = blocks phosphopeptide binding to human PLK1 polo-box domain | P53350 | Plk1 PBD binding of FITC phosphopeptide, fluorescence polarization | Potency, µM, without a hit: max response, negative = inhibition, actives largely listed as inhibitors | 2.8% of 360,000 active | AID 720504; note: series mostly up to about 57 µM; % is set by controls: 0 for no effect and ±100 for the full control effect; nearly all actives have a fitted effect of over 65% in size
# HP1b chromo inh = inhibitors of HP1-beta chromodomain binding to methylated histone tails | P83916 | AlphaScreen HP1-beta / biotin-H3K9me3 peptide binding | Potency, µM (series often up to 114 µM), for the others: at the highest dose activity change, negative = inhibition, actives largely listed as inhibitors | 0.56% of 390,000 active | AID 540317; note: nearly all actives have a fitted effect of over 70% in size
#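 Compound inhibition of the preformed complex between 50 nM HP1-beta and 50 nM biotinylated H3K9me3 peptide was read by AlphaScreen. Buffer was PBS pH 7.4 with 0.01% Tween-20. Incubations ran 30 min at room temperature, with 10 ug/mL donor/acceptor beads.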
# VDR inhibitor = vitamin D3 receptor (human) inhibition | P11473 | VDR-SRC2-3 peptide fluorescence polarization, 2 h | Potency, µM, for the others: max response, negative = inhibition, hits mostly inhibitors | 0.93% of 400,000 active | AID 504847; note: % is set by controls: 0 for no effect and ±100 for the full control effect
#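 Inhibition of the VDR/SRC2-3 peptide interaction is quantified by fluorescence polarization. Compounds (23 nl, pintool) incubate with the reagents for 2 hours at ambient room temperature.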
# BAZ2B block = BAZ2B (human) inhibition. Potency, µM (highest dose often 114 µM), without a hit: top-dose activity change, negative = inhibition, usual class: inhibitors. 4.4% of 360,000 active. AlphaScreen BAZ2B-H3K14Ac peptide displacement. Q9UIF8; note: % is set by controls: 0 for no effect and ±100 for the full control effect; nearly all actives have a fitted effect of over 60% in size
#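 BAZ2B 50 nM plus b-H3(5-23)K14Ac 50 nM, PBS pH 7.4/0.01% Tween-20, 30 min RT; compound added (max 110 uM), 30 min RT; streptavidin donor/Ni-chelate acceptor beads 10 ug/mL final, 20 min dark; AlphaScreen read.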
# JMJD2A Tudor inh = blocks the human JMJD2A Tudor domain; Potency, µM (highest dose often 114 µM), without a hit: at the top dose activity change, negative = inhibition, hits mostly inhibitors; AlphaScreen JMJD2A-Tudor / H3K4me3 peptide binding; 4.4% of 390,000 active; note: % is set by controls: 0 for no effect and ±100 for the full control effect; nearly all actives have a fitted effect of over 50% in size
# Target sequence (O75164 whole entry, looked up, the tested form may be a part): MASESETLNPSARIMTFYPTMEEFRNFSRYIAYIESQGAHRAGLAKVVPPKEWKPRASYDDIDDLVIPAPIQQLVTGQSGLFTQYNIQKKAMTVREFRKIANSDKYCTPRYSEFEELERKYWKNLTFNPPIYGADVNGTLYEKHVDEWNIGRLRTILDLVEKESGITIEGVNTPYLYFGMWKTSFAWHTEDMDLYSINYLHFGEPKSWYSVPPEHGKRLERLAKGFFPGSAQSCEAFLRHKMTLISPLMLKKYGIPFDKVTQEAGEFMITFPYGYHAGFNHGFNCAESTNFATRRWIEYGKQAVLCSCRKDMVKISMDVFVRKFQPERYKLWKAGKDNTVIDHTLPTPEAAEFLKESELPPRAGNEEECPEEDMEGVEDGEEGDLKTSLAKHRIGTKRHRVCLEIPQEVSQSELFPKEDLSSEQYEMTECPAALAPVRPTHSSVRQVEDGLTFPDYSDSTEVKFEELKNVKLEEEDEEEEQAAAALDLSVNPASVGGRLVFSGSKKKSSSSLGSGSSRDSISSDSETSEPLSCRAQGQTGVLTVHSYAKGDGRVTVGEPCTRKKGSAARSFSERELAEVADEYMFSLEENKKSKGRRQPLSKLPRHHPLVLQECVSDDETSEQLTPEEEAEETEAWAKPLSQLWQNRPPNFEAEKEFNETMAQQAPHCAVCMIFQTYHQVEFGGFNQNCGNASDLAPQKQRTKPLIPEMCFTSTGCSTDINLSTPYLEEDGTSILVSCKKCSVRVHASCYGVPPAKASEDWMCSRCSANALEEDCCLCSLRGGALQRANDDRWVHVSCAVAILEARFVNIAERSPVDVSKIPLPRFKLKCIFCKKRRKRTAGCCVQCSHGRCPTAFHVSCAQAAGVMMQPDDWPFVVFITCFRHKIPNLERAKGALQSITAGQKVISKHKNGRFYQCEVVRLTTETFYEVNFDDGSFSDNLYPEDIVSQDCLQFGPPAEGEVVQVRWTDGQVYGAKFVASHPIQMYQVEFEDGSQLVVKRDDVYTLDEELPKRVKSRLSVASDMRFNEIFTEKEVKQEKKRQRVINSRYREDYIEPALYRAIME
# L3MBTL1 inh = L3MBTL1 (human) inhibition | Q9Y468 | AlphaScreen L3MBTL1–H3K9me1 peptide binding | Potency, µM (titrated, usually from 57.1 µM), without a hit: at the highest dose activity, negative = inhibition, hits mostly inhibitors | 0.66% of 230,000 active | AID 485360; note: % is set by controls: 0 for no effect and ±100 for the full control effect; nearly all actives have a fitted effect of over 60% in size
#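 Displacement of a biotinylated histone H3(1-15) peptide monomethylated at Lys9 (75 nM) from L3MBTL1 (50 nM) was measured by AlphaScreen after a 30 min room-temperature compound incubation; cefsulodin titration served as intraplate control.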
# TbPYK inh = confirmation of Trypanosoma brucei pyruvate kinase inhibitors; Potency, µM (highest dose often 76.9 µM), inactives show top-dose activity change, negative = inhibition, hits mostly inhibitors; shares compounds with PLK1 PBD block; 67% of 890 active; recombinant TbPYK, Kinase-Glo ATP luminescence; note: % is set by controls: 0 for no effect and ±100 for the full control effect; nearly all actives have a fitted effect of over 70% in size
# TbPYK orthogonal = orthogonal confirmation of Trypanosoma brucei pyruvate kinase inhibitors; shares compounds with PLK1 PBD block; recombinant TbPYK, ADP-Glo luminescence, 60 min; Potency, µM (top dose mostly 76.9 µM), for the others: top-dose activity change, negative = inhibition, hits mostly inhibitors; 62% of 890 active; note: % is set by controls: 0 for no effect and ±100 for the full control effect; nearly all actives have a fitted effect of over 75% in size
# An asterisk follows results filed as active; ? = inconclusive; · = not tested or not shown; [ ] = dose if it differs, or a comment. Calls come from the whole dose curve; as a rule, active = well fitted curve in the direction sought with a large enough effect; inconclusive = small, poorly fitted or top-dose-only effect, or another doubt; inactive = no such curve, though single readings can be large; an effect the other way counts as inactive or inconclusive. Potency is the fitted concentration of half-maximal effect.
SMILES,PLK1 PBD block,HP1b chromo inh,VDR inhibitor,BAZ2B block,JMJD2A Tudor inh,L3MBTL1 inh,TbPYK inh,TbPYK orthogonal
CCc1c(C)nc(SC(C(=O)O)c2ccccc2)c(C#N)c1C (stereo not drawn),-5%,7%,-13%,-2%,-16%,0%,·,·
Cn1c2ccccc2c2ccc3c(c21)C(=O)C=CC3=O,12µM*,11µM*,25µM*,·,16µM*,·,-28%,-21%
Cc1ccc(OCC(=O)Nc2ccc(Cl)c(-c3nc4ncccc4o3)c2)c(C)c1,·,54%,18%,-10%,-21%,·,·,·
CCOc1cc2[nH]c(=S)n(Cc3ccc(C(=O)NCCN(CC)CC)cc3)c(=O)c2cc1OCC,-13%,15%,-11%,-20%,?,·,14µM*,14µM*
O=C(NCc1cccs1)C(=O)c1cn(CC(=O)N2CCCC2)c2ccccc12,-9%,17%,-28%,-4%,-2%,·,·,·
Cc1ccc(NC(=O)C(Cc2ccccc2)NS(=O)(=O)c2ccc3c(c2)oc(=O)n3C)cc1F (stereo not drawn),·,26%,-3%,-16%,-16%,·,·,·
CC(C)c1ccc(C2CC(=O)N3CN(Cc4ccco4)CSC3=C2C#N)cc1 (stereo not drawn),27µM*,?,40µM*,50µM*,40µM*,-10%,0.14µM*,0.45µM*
CC(=S)/C=C1\Sc2ccccc2N1C,27µM*,?,?,50µM*,?,-14%,?,14µM*
CCCn1c(SCC(=O)Nc2nc(-c3ccc(OC)cc3)cs2)nc2c1c(=O)n(C)c(=O)n2C,-12%,14%,0%,-5%,-21%,2%,11%,2%
Cc1cc(C)cc(NC(=O)CSCn2nnc3c(=O)[nH]c(Cc4ccc(F)cc4)nc32)c1,·,41%,-2%,-3%,-7%,·,·,·
C[C@@H]1CN([C@H](C)CO)C(=O)CCCn2nncc2CO[C@H]1CN(C)C(=O)C1CCCCC1,-13%,·,·,·,·,·,·,·
O=C(Nc1ccccc1)c1nnsc1S(=O)c1ccc(Cl)cc1 (stereo not drawn),0.47µM*,-32%,?,-36%,?,0%,16µM*,14µM*
Cc1onc(-c2ccccc2Cl)c1C(=O)N1CCCc2ccccc21,-6%,13%,-12%,10%,-8%,2%,7.9µM*,8.9µM*
Cc1cccc(C(=O)O/N=C(\N)c2cccc([N+](=O)[O-])c2)c1,-16%,-2%,-1%,-5%,-16%,-3%,·,·

# From PubChem BioAssay
